Structures are written as SMILES. This is part of a sample that, as a whole, favours compounds with a hit. Of some 83,000 tested, about 20% had one in any assay.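 48-hour exposure, single concentration, 96-well plates; percent growth endpoint where 0 means no net growth. Active: below 10.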 A number with no mark means an inactive call. The source made the active and inactive calls.

Test systems include T-47D breast; BT-549 breast; MDA-MB-435 melanoma; SW-620 colon; MCF7 breast; HCT-116 colon; KM12 colon; HCC-2998 colon.
Common to all, as to test: NCI-60 one-dose screen, 48 h (100 = growth as untreated, 0 = no growth, -100 = all killed)
Common to all, as to conditions: 10 µM unless noted

Consider `CC(=O)O[C@H]1C(=O)[C@@]2(C)[C@H]([C@H](OC(=O)c3ccccc3)[C@]3(O)C[C@H](OC(=O)[C@H](OC(=O)CCC(=O)OC4CCC(S/N=C(N)/N=C(\N)N(C)C)CC4)[C@@H](NC(=O)c4ccccc4)c4ccccc4)C(C)=C1C3(C)C)[C@]1(OC(C)=O)CO[C@@H]1C[C@@H]2O` (stereo partly drawn), for which the growth in the assay on T-47D breast is 46.7%; in the assay with BT-549 breast, 35.9%; with MDA-MB-435 melanoma it was 5.75% (active); in the assay on SW-620 colon it was 41.7%; in the assay with MCF7 breast it was 19.3%; in the assay on HCT-116 colon it was 6.14% (active). In the assay on KM12 colon, the growth was 10.7%.
For the compound `COc1ccc2c(c1)O/C(=C\c1cccc(OCC(=O)Nc3nc4c(s3)CCCC4)c1)C2=O`, the growth is 58.4% in the assay with T-47D breast; 105% in the assay with BT-549 breast; 83.1% in the assay on MDA-MB-435 melanoma; 89.1% in the assay on SW-620 colon; 86.1% in the assay on MCF7 breast; 77.7% in the assay with HCT-116 colon. Further, in the assay with KM12 colon, the growth is 82%.
For `COc1ccc(CN2c3ccccc3Oc3ccccc32)cc1F`, the growth with T-47D breast was 58.1%; in the assay with BT-549 breast, 70.1%; with MDA-MB-435 melanoma, -0.932% (active); in the assay with SW-620 colon it was 33.6%; with MCF7 breast it was 42.7%; in the assay with HCT-116 colon it was 31.1%. Further, in the assay with KM12 colon, the growth was 40.7%.
Take `Fc1ccc2[nH]cc(SSc3c[nH]c4ccc(F)cc34)c2c1`: the growth with T-47D breast is 27.5%; in the assay with BT-549 breast, 39.6%; in the assay with MDA-MB-435 melanoma, 46.2%; in the assay with SW-620 colon, 91.2%; with MCF7 breast, 32.2%; in the assay with HCT-116 colon, 25.3%. Besides, in the assay on KM12 colon, the growth was 24.3%.
In the case of `CCCCC[C@H]1C/C=C2/C(=O)C=C[C@@H]2C/C=C\CCCC(=O)O1`, the growth in the assay on T-47D breast was -2.9% (active); in the assay on BT-549 breast, -11.2% (active); with MDA-MB-435 melanoma, -26.7% (active); in the assay on SW-620 colon, 0.0064% (active); with MCF7 breast, 0.464% (active); in the assay on HCT-116 colon it was -67.6% (active). Also, the growth with KM12 colon was -83.6% (active).
Consider `CCCOc1ccc2nc(NC(=O)OC)[nH]c2c1`, for which the growth in the assay with T-47D breast is 89.8%; in the assay with BT-549 breast it was 33.4%; in the assay on MDA-MB-435 melanoma it was -49.3% (active); in the assay on SW-620 colon it was 22.8%; in the assay on HCT-116 colon, 9.34% (active); with HCC-2998 colon, -14% (active). For the same compound, the growth in the assay on KM12 colon is 5.74% (active).
With `Cn1cc(-c2nonc2-c2cn(C)c3ccc(F)cc23)c2cc(F)ccc21`, the growth in the assay on T-47D breast is 64.7%; with BT-549 breast, 68.6%; in the assay on SW-620 colon it was 22.2%; in the assay with MCF7 breast, 27.9%; in the assay with HCT-116 colon, 28.2%; with HCC-2998 colon it was 73%. Also, the growth in the assay with KM12 colon was 33%.
Turning to `CC[C@@H](C(=O)[C@@H](C)[C@@H](O)[C@H](C)[C@@H]1O[C@@H]([C@@H](CC)C(=O)O)CC[C@@H]1C)[C@H]1OC2(C=C[C@@H](O)[C@]3(CC[C@@](C)([C@H]4CC[C@](O)(CC)[C@H](C)O4)O3)O2)[C@H](C)C[C@@H]1C` (stereo partly drawn), the growth in the assay with T-47D breast was 27.2%; with BT-549 breast, -12.3% (active); with MDA-MB-435 melanoma, -76.2% (active); with SW-620 colon, 16.2%; with HCT-116 colon, 12%; in the assay with HCC-2998 colon, 10.7%. Further, in the assay with KM12 colon, the growth is 12.2%.
On to `COc1cc2nc(N3CCCC3)nc(NCCc3ccccc3)c2cc1OC`, for which the growth in the assay on T-47D breast is 80.8%; in the assay on BT-549 breast, 82.6%; in the assay with SW-620 colon, 0.907% (active); in the assay on MCF7 breast, 35.4%; with HCT-116 colon, 2.87% (active); in the assay on HCC-2998 colon, 70.6%. The growth with KM12 colon was 96.3%.
Regarding `O=c1c(F)cn(Cc2ccccc2CCl)c(=O)n1Cc1ccccc1CCl`, the growth was -49.5% (active) with T-47D breast; -73.9% (active) in the assay on BT-549 breast; -67.1% (active) in the assay with MDA-MB-435 melanoma; -74.6% (active) in the assay on SW-620 colon; -47.7% (active) in the assay on MCF7 breast; -56.9% (active) with HCT-116 colon. Moreover, the growth with KM12 colon is -16.2% (active).
For `N#Cc1c(-c2ccc(Cl)cc2)nc(N=Nc2c(O)[nH]c3ccc(Cl)cc23)nc1N1CCOCC1`, the growth in the assay with T-47D breast is 99.8%; with MDA-MB-435 melanoma, 97.5%; in the assay with SW-620 colon it was 91.8%; in the assay with MCF7 breast, 97.9%; in the assay on HCT-116 colon, 93.2%; in the assay on HCC-2998 colon, 96.3%. Moreover, the growth with KM12 colon is 101%.
Turning to `CSc1nc(NCc2ccccc2)c(C#N)c(-c2cccc([N+](=O)[O-])c2)n1`, the growth was 82.8% with T-47D breast; 99.4% with MDA-MB-435 melanoma; 96.5% in the assay with SW-620 colon; 91.8% with MCF7 breast; 87.1% in the assay with HCT-116 colon; 107% in the assay with HCC-2998 colon. Further, the growth with KM12 colon was 98.2%.
For the compound `CN1CCN(CCCOc2cccc3nc(Nc4cc(Cl)cc(Cl)c4)ccc23)CC1`, the growth was -25.3% (active) in the assay with T-47D breast; 65% in the assay with BT-549 breast; -66.6% (active) in the assay on SW-620 colon; -80.3% (active) in the assay on MCF7 breast; -26.6% (active) with HCT-116 colon; 30.2% with HCC-2998 colon. Besides, in the assay on KM12 colon, the growth was -71.9% (active).
`O=C1C=C(OCC=C(Cl)Cl)C(=O)c2ccccc21`: the growth in the assay with T-47D breast was 38.9%; with MDA-MB-435 melanoma, -55.7% (active); in the assay on SW-620 colon, 78.3%; in the assay on MCF7 breast, 26.6%; with HCT-116 colon, 21.8%; in the assay with HCC-2998 colon it was 112%. For the same compound, the growth in the assay with KM12 colon is 91%.
On to `COc1cc(-c2ccc3c(c2)NC(=O)/C3=C\c2ccc[nH]2)ccc1O`, for which the growth is 35.2% with T-47D breast; 12.2% in the assay with MDA-MB-435 melanoma; 28.8% in the assay on SW-620 colon; 6.69% (active) with MCF7 breast; 14.1% with HCT-116 colon; 1.36% (active) with HCC-2998 colon. In addition, in the assay on KM12 colon, the growth was 1.34% (active).
Consider `Cn1ccnc1C(=O)/C=C/c1ccc(CC(=O)Nc2ccccc2)cc1`, for which the growth is 15.2% in the assay with T-47D breast; 13.5% with MDA-MB-435 melanoma; 2.2% (active) in the assay on SW-620 colon; 12% in the assay with MCF7 breast; 18.2% in the assay on HCT-116 colon; 29% with HCC-2998 colon. Further, in the assay on KM12 colon, the growth is 3.7% (active).
Regarding `CC(C)(C)N1CCC1CN` (stereo not drawn), the growth is 96.3% in the assay with T-47D breast; 118% with BT-549 breast; 104% in the assay with SW-620 colon; 126% in the assay on MCF7 breast; 99.5% with HCT-116 colon; 107% in the assay with KM12 colon.
For the compound `CCc1nnc(CNc2ccc(Cl)cc2)o1`, the growth in the assay on T-47D breast was 93.9%; with BT-549 breast, 96.4%; in the assay with SW-620 colon, 97.7%; with MCF7 breast it was 91.3%; in the assay on HCT-116 colon, 96.1%; in the assay on HCC-2998 colon, 97.6%. The growth in the assay with KM12 colon is 101%.
For `CN(C)C(=S)N=Nc1c(O)[nH]c2ccccc12`, the growth was 25% in the assay with T-47D breast; 40.3% with MDA-MB-435 melanoma; 30.2% in the assay on SW-620 colon; 17.8% in the assay with MCF7 breast; 3.73% (active) in the assay on HCT-116 colon; 23.9% in the assay on HCC-2998 colon. For the same compound, the growth with KM12 colon was 25.9%.
Turning to `CCOc1ccc(C(C)=O)cc1NC(=O)c1cccc(-c2nnn(CC)n2)c1`, the growth in the assay on T-47D breast was 29.6%; with BT-549 breast, 58.5%; with SW-620 colon, 31.2%; in the assay with MCF7 breast it was 32.5%; in the assay on HCT-116 colon, 19.3%; in the assay on KM12 colon it was 23.8%.
Turning to `CCc1nc(N)nc(N)c1C#CC(C)c1cc(-c2ccnc(C)c2)c2oc(C)nc2c1` (stereo not drawn), the growth with T-47D breast was 9.59% (active); in the assay on MDA-MB-435 melanoma, 19.4%; in the assay with SW-620 colon it was 16.9%; with MCF7 breast, 8.57% (active); in the assay with HCT-116 colon, 11.6%; in the assay on HCC-2998 colon it was 13%. In addition, the growth in the assay with KM12 colon is 5.92% (active).
As for `Oc1cccc(-c2nc(N3CCOCC3)c3c4c(sc3n2)CCCC4)c1`, the growth with T-47D breast was 9.18% (active); in the assay on BT-549 breast it was 45.4%; in the assay with SW-620 colon, 63.3%; in the assay on MCF7 breast it was 42%; with HCT-116 colon it was 66.5%; in the assay with HCC-2998 colon it was 81.9%. In addition, the growth in the assay on KM12 colon is 62.6%.
Turning to `COc1ccc(CCNc2nc3c(c(=O)n(Cc4ccc(Br)cc4)c(=O)n3C)n2C)cc1OC`, the growth is 66.2% in the assay on T-47D breast; 99.2% with MDA-MB-435 melanoma; 99.5% with SW-620 colon; 94.4% in the assay with MCF7 breast; 90.5% in the assay on HCT-116 colon; 101% in the assay with HCC-2998 colon. Besides, the growth in the assay with KM12 colon is 100%.
As to `Cn1cc(C(=O)c2nc(-c3c[nH]c4ccc(Br)cc34)no2)c2cc(F)ccc21`, the growth with T-47D breast was 89.7%; in the assay on BT-549 breast it was 95.7%; in the assay on SW-620 colon, 95.3%; with MCF7 breast, 82.1%; in the assay with HCT-116 colon, 104%; with HCC-2998 colon, 97.5%. The growth in the assay on KM12 colon is 96.3%.
As to `Cc1ccc(/C=C2\SC(=S)N(CC(=O)NCCCN3CCOCC3)C2=O)cc1`, the growth with T-47D breast is 90.4%; in the assay with BT-549 breast, 102%; in the assay with SW-620 colon, 103%; with MCF7 breast it was 91.5%; in the assay with HCT-116 colon, 100%; in the assay with HCC-2998 colon, 102%. For the same compound, the growth in the assay on KM12 colon is 105%.
`O=C(O)COc1ccc(Cl)cc1C1CCCCC1`: the growth was 114% in the assay on T-47D breast; 117% with BT-549 breast; 104% with SW-620 colon; 104% in the assay on MCF7 breast; 101% in the assay with HCT-116 colon; 103% with KM12 colon.
With `O=C(CCCCC(=O)N/N=C\c1ccccc1O)N/N=C\c1ccccc1O`, the growth is 35.5% in the assay with T-47D breast; 38.4% with BT-549 breast; 34.2% with SW-620 colon; 27.5% with MCF7 breast; 25.5% in the assay on HCT-116 colon; 21.4% in the assay with HCC-2998 colon. Also, the growth with KM12 colon is 33.6%.
For the compound `O=C1C=C(O)C(=O)C(CC2=C(O)C(=O)C=C(O)C2=O)=C1O`, the growth is 104% in the assay on T-47D breast; 100% with MDA-MB-435 melanoma; 97.8% with SW-620 colon; 105% with MCF7 breast; 106% with HCT-116 colon; 97.2% with HCC-2998 colon. Further, the growth in the assay on KM12 colon was 104%.

For the origin of these results see PubChem BioAssay (NCI).
